Compound activity (PubChem)
Sampled rows, rich in hits. Any-hit rate of the full collection: about 21%.
Shiga inhibitor: inhibitors of Shiga toxin in Vero cells | Vero cells, Shiga toxin protein synthesis inhibition reporter | inhibition, % at 38.7 µM | 9.2% of 290,000 active | AID 2315; in the data active = inhibition mostly above about 28%, no sharp cut-off; inactive = mostly below about 43%
NS1 inh: blocks influenza NS1 protein function. Potency, µM (highest dose often 46.1 µM). 0.4% of 270,000 active. AID 2326; also: actives are rising curves; nearly all actives have a fitted effect of over 50% in size
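S. cerevisiae expressing influenza A NS1, grown in glucose, washed, then diluted 1:100 into pH 6.0 -URA galactose medium with 23 nl compound. Growth recovery read as OD600; NS1-free strain serves as control.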
Pf growth 48h: inhibits P. falciparum growth in the first generation, 48 h; P. falciparum luciferase growth in erythrocytes, 48 h; AID 504832; 5.9% of 310,000 active; Potency, µM (series often up to 28.7 µM), most hits filed as inhibitors; active = well fitted inhibition curve with a large enough effect; inconclusive = small, poorly fitted or top-dose-only effect, or another doubt; inactive = no such curve, though single readings can be large or run the other way
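Luciferase-expressing P. falciparum in infected erythrocytes (2% hematocrit, 0.1% parasitemia final) in RPMI 1640/0.5% Albumax were exposed to compound for 48 hours at 37 C, 5% CO2; growth read as luminescence.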
SARS PLpro yeast: blocks SARS-CoV papain-like protease in a yeast assay; AID 485353; 0.19% of 330,000 active; Potency, µM (highest dose often 32.9 µM), most hits filed as activators; S. cerevisiae expressing SARS-CoV PLpro, growth rescue; also: nearly all actives have a fitted effect of over 55% in size
Pf growth 96h: P. falciparum growth inhibition at 96 hour, primary screen for plastid delayed-death inhibitors. P. falciparum luciferase reporter growth, 96 h. Potency, µM (titrated, usually from 28.7 µM), actives largely listed as inhibitors. 6.9% of 320,000 active. AID 504834; active = well fitted inhibition curve with a large enough effect; inconclusive = small, poorly fitted or top-dose-only effect, or another doubt; inactive = no such curve, though single readings can be large or run the other way
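Two-generation exposure (96 h) targets delayed-death phenotype. Reporter parasites carrying integrated firefly luciferase, in red cells at 2% hematocrit and 0.05% parasitemia final, kept at 37 C, 5% CO2; luminescence loss indicates inhibition.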
Cycloheximide cs: counter-screen hit for Shiga toxin inhibitors, cycloheximide; 12% of 300,000 active; cell reporter, cycloheximide protein synthesis inhibition counterscreen; max response, %; AID 2314; in the data active = max response mostly above about 13%, no sharp cut-off; inactive = mostly below about 14%; also: read at 38.3 µM for the half of the compounds with a filed dose
Large screens that a line does not name were inactive. Unless noted, calls follow the shape of the full dose curve.

CCC(=O)NNc1nc2c(C)cccc2s1	none (no result: NS1 inh)
O=C(NCc1cccs1)c1nc2c(nnn2Cc2ccccc2Cl)c(=O)[nH]1	Pf growth 48h 4.1µM
COc1cc(CC(C#N)(CO)c2nc3ccccc3[nH]2)ccc1OC(F)F (stereo not given)	Pf growth 48h inconclusive
O=C(O)c1cc2c(cc1NC(=O)C1CCCC1)OCCO2	none (no result: Shiga inhibitor, NS1 inh, Cycloheximide cs)
C/C(=N\Nc1nc(N)cc(Cl)n1)c1ccc(F)cc1	Shiga inhibitor 70, Cycloheximide cs 41
COc1cc(OC)cc(C(=O)NNC(=O)c2ccc(S(=O)(=O)N3CC(C)OC(C)C3)cc2)c1 (stereo not given)	Pf growth 96h inconclusive (no result: NS1 inh)
N#Cc1ccccc1OCC(=O)NC(=O)NC1CCS(=O)(=O)C1 (stereo not given)	none (no result: Shiga inhibitor, NS1 inh, Cycloheximide cs)
O=C1c2ccccc2S(=O)(=O)N1Cc1nnc(-c2ccccc2Br)o1	none
O=C(CN1C(=O)NC2(CCCc3ccccc32)C1=O)c1ccc(F)c(F)c1 (stereo not given)	none (no result: Shiga inhibitor, NS1 inh, Pf growth 48h, Pf growth 96h, Cycloheximide cs)
Cc1cc(C(=O)NNC(=O)c2ccc(C)s2)c(C)o1	none (no result: Shiga inhibitor, NS1 inh, Cycloheximide cs)
O=C(COC(=O)c1cccnc1Cl)NCCc1ccc(F)cc1	none (no result: Shiga inhibitor, NS1 inh, Pf growth 48h, Pf growth 96h, Cycloheximide cs)
O=C(N/N=C/c1cc([N+](=O)[O-])ccc1O)c1cccc2ccccc12	Pf growth 48h 13.1µM, SARS PLpro yeast inconclusive
CNC(=S)NCCc1ccccc1	none
Cc1csc(SC(C)C(=O)Nc2ccccc2C)n1 (stereo not given)	none (no result: Shiga inhibitor, NS1 inh, Cycloheximide cs)
CCCN(C(=O)CSc1n[nH]c(-c2ccc(OC)cc2)n1)c1c(N)n(Cc2ccccc2)c(=O)[nH]c1=O	none (no result: Shiga inhibitor, NS1 inh, Cycloheximide cs)
COC(=O)c1cccc(NC(=O)CSc2nc(O)c(-c3ccccc3)c(=O)[nH]2)c1	none
C/C(=N\NC(=O)c1c(Br)c(C)nn1C)c1cccc(NC(=O)c2ccccc2C)c1	none
Cc1nc(N2CCN(Cc3nc4ccccc4[nH]3)CC2)c2oc3ccccc3c2n1	Pf growth 48h inconclusive, Pf growth 96h 5.86µM
COc1ccc(-c2cc(C(=O)N3CCCC3)no2)cc1OC	Shiga inhibitor 86.0, Cycloheximide cs 20.4
COc1ccc(-c2onc(C)c2-c2ccc(C(=O)OC(C)C)o2)c(O)c1	Pf growth 48h 1.3µM
Cc1occc1C(=O)Nc1cccc2ccccc12	Shiga inhibitor 67, Cycloheximide cs 56
CCn1cnc2c(oc3ccccc32)c1=O	Cycloheximide cs 24 (no result: NS1 inh)
Cc1ccc(C(=O)Nn2c(C)nc3ccccc3c2=O)cc1C	Pf growth 96h 13µM
COc1ccc(/C=C2/C(=O)N=C(N)N2C)cc1OC	Pf growth 96h 12µM
O=C(Nc1ccc2oc(-c3cccnc3)nc2c1)c1cccnc1	Pf growth 96h inconclusive
O=c1cc(CN2CCN(c3cccc(C(F)(F)F)c3)CC2)nc2sccn12	NS1 inh inconclusive
O=C(/C=C/Nc1ccc([N+](=O)[O-])cc1Br)c1cccc2ccccc12	Cycloheximide cs 20.0
CCc1ccc(C2CC(=O)N(c3cccc(F)c3)C3=C2C(=O)OC3)cc1 (stereo not given)	Pf growth 96h inconclusive (no result: NS1 inh)
CS(=O)(=O)c1ccccc1C(=O)Nc1cccc2ncccc12	Pf growth 48h inconclusive, Pf growth 96h inconclusive
COCCN(CCOC)c1nc(-c2ccccc2)nc2ccccc12	Pf growth 48h 13.1µM, Pf growth 96h inconclusive
C[C@]12CC(O)C3C(CCC4=CC(=O)CC[C@@]43C)C1CCC2c1csc(-c2ccccc2)n1 (stereo not given in full)	Pf growth 48h 5.2µM, Pf growth 96h inconclusive
O=C(O)/C(=C\c1cccc(OCc2ccccc2)c1)c1ccc(F)cc1	none
CC(C)(C)n1nnnc1C(c1ccc(C(F)(F)F)cc1)N(Cc1ccc(F)cc1)Cc1ccco1 (stereo not given)	Shiga inhibitor active, Pf growth 48h 1.9µM, Cycloheximide cs 13
Cn1c(NCc2cccs2)nc2ccccc21	Shiga inhibitor 57, Cycloheximide cs 33
CN(Cc1nc(-c2cccs2)no1)CC1(N2CCOCC2)CCCCC1	Pf growth 48h inconclusive
CCOc1ccc(CCNC(=O)CN2C(=O)CCSc3ccccc32)cc1	none
CCN(CC(=O)Nc1ccc(OC)cc1)C(=O)c1cc(S(=O)(=O)N(C)C)ccc1N1CCCC1	Pf growth 48h inconclusive (no result: Shiga inhibitor, NS1 inh, Cycloheximide cs)
O=C(CN1C(=O)/C(=C/c2ccccc2)Sc2ccccc21)NCCCN1CCOCC1	none
